# FAS-TE inh: inhibitors of human fatty acid synthase thioesterase domain; inhibition, % at 15 µM; 360,000 compounds, 0.67% hits; AID 602261; recombinant FAS-TE, OMFH fluorogenic substrate, fluorescence endpoint; P49327;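 active = compounds whose normalised, plate-corrected inhibition of enzyme fluorescence in the single-dose primary screen is 50% or more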
# NadD inh: inhibitors of Staphylococcus aureus NadD. purified NadD enzyme, colorimetric absorbance read-out. inhibition, % at 20 µM. 360,000 compounds, 0.78% hits. AID 602399; in the data active = inhibition above about 26%
# rCAG binder: molecules binding r(CAG) RNA repeats | r(CAG) RNA repeat, TO-PRO-1 dye displacement fluorescence | inhibition, % at 3 µM | 370,000 compounds, 1.3% hits;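 active = inhibition above the plate cutoff, the mean of all test compounds on that plate plus 3 SD, cut at about 35% in these data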;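 also: higher means more dye released from RNA so lower well fluorescence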
# NR3A LBD binder: modulators (binders) of human NR3A ligand-binding domain. NR3A LBD differential scanning fluorimetry, Tm shift; 0% = protein alone, 100% = glycine-bound protein. Tm shift relative to glycine control, % at 25 µM. 340,000 compounds, 2.5% hits. AID 1259313;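 active = melting temperature shift of at least 10% of the positive control shift, at one fixed dose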
# FAS-TE conf: FAS thioesterase (human) inhibition, confirmation; shares compounds with FAS-TE inh; recombinant FAS-TE, OMFH fluorogenic substrate, fluorescence; inhibition, % at 15 µM; 2,300 compounds, 45% hits; AID 624325;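 active = compounds inhibiting the enzyme by at least 50% at 15 µM in any one of the replicates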
# Hits are given with their value; - = inactive; . = no result given. Hits are enriched below; roughly 4.3% of the tested compounds scored in any of these assays.
SMILES,FAS-TE inh,NadD inh,rCAG binder,NR3A LBD binder,FAS-TE conf
CCOC1=C2[C@H](c3cccs3)N(S(=O)(=O)c3ccc(C)cc3)C[C@H]2n2c(=O)n(-c3ccccc3)c(=O)n2C1,72.7,-,-,.,-
CCn1c(Cc2cccs2)nnc1SCC(=O)Nc1ccc(OCc2ccccc2)cc1,.,.,-,.,.
COC(=O)[C@]12C[C@H](CC(=O)N3CCN(C(=O)C4CC4)CC3)C(=O)N(Cc3ccccc3)C1=C[C@H](C(C)C)O[C@@H]2C1CC1,.,.,-,.,.
Cc1ccccc1-c1ccc(C(=O)Nc2cccc(F)c2)o1,-,-,-,-,.
NC1=NC(=O)/C(=C\c2ccc(O)c([N+](=O)[O-])c2)S1,-,-,-,-,.
CSCC[C@H](NC(=O)c1cc([N+](=O)[O-])ccc1Cl)c1nc2ccccc2[nH]1,63,-,-,-,-
COc1ccc(NS(=O)(=O)c2ccc(N3CCOCC3)c(NC(=O)c3ccc(F)cc3)c2)cc1,-,-,-,-,.
COC(=O)c1ccc(CNC(=O)/C=C/c2cc([N+](=O)[O-])ccc2OC(F)F)cc1,83,-,-,-,81
Cn1c(=NC(=O)c2ccc(S(=O)(=O)N3CCCc4ccccc43)cc2)sc2cc(S(C)(=O)=O)ccc21,82.8,-,-,-,-
CC(C)Cn1c2c(c(O)c(C(=O)Nc3ncccc3O)c1=O)CCCC2,-,-,-,-,.
CCCCOCCCNC(=O)C[C@@H]1C(=O)N2CCCC3=C2[C@@]1(C(=O)OCC)CCC3,.,.,-,.,.
C#CCCCN([C@@H](CC(C)C)C(=O)OC)S(=O)(=O)c1ccccc1Br,.,.,-,.,.
Fc1cccc(-c2cc3nc4c(c(N5CCC6(CC5)OCCO6)n3n2)CCCC4)c1,55,-,-,-,-
CC(=O)N1N=C(c2cccc([N+](=O)[O-])c2)OC1c1ccc(Cl)cc1Cl (stereo unspecified),53.3,-,-,-,-
COc1ccc([C@@H]2[C@@H]3C(=O)N(C(C)(C)C)C(=O)[C@@H]3[C@]3(Cc4ccccc4)C(=O)N(c4cccc(F)c4)C(=O)N23)cc1,52,-,-,-,-
COc1ccc2ccccc2c1/C=N/NC(=S)Nc1cc(S(=O)(=O)N2CCOCC2)ccc1N1CCOCC1,92,-,-,-,-
CC1Cc2cc(S(=O)(=O)N3CCN(C)CC3)ccc2N1C(=O)C1CC1 (stereo unspecified),-,-,-,-,.
O=C(CC1C[C@H](C(=O)N2CCOCC2)[C@@]2(CCC3CCCC3)c3[nH]c4ccccc4c3CCN2C1=O)NCC12CC3CC(CC(C3)C1)C2 (stereo partly specified),89,-,-,-,-
O=C1C2ON(c3ccccc3)C(c3cccnc3)C2C(=O)N1c1ccccc1 (stereo unspecified),-,-,-,-,.
CC(C)C(C(=O)O)N1C(=O)/C(=C/c2cccn2C)SC1=S (stereo unspecified),-,-,-,-,.
COc1ccc(NC(=O)N(C)C[C@@H]2OCc3cnnn3CCCC(=O)N([C@@H](C)CO)C[C@@H]2C)cc1,.,.,-,.,.
O=C(c1cccc(NS(=O)(=O)c2ccc(F)c(F)c2)c1)N1CCN(C(c2ccccc2)c2ccccc2)CC1,90,-,-,-,-
Cn1c(SCc2cccc(Cl)c2)nc(C(F)(F)F)cc1=O,63,-,-,-,62
Nc1c(Cl)cc(-c2csc(N3CCCC3c3nc4cc(Cl)c(Cl)cc4n3CCCO)n2)cc1Cl (stereo unspecified),-,-,-,-,.
CCOC(=O)[C@]12CCCC=C1N(CCCOC)C(=O)[C@@H]2CC(=O)NCc1ccc(OC)c(OC)c1,.,.,-,.,.
SMILES,FAS-TE inh,NadD inh,rCAG binder,NR3A LBD binder,FAS-TE conf
Cc1ccc(NC(=S)N(Cc2cccs2)Cc2cc3cc(C)ccc3[nH]c2=O)cc1,72,-,-,-,-
O=C(NCCN1C(=O)S/C(=C\c2ccccc2F)C1=O)C1CCN(S(=O)(=O)c2cccs2)CC1,61.4,-,-,-,-
COc1ccc(NC(=O)c2ccc3ccccc3n2)cc1S(=O)(=O)Nc1ccccc1Cl,64,-,-,16,-
COc1cccc(/C=N/NC(=O)c2ccc3nc[nH]c3c2)c1,-,-,-,-,.
Cc1nc(Sc2ccccc2)c(C#N)c(C)c1[N+](=O)[O-],59,-,-,-,46
CCCCNC(=O)C[C@H]1C[C@@]2(C(=O)OC)C(=C[C@H](COCc3ccccc3)O[C@@H]2C)N(Cc2ccc3c(c2)OCO3)C1=O,.,.,-,.,.
C[C@H](O)[C@@H]1CN2CCc3c([nH]c4cccc(-c5ccccc5)c34)[C@@H]2C[C@@H]1N(C)C(=O)C1CCCCC1,.,.,-,.,.
COc1ccc(NS(=O)(=O)c2ccc(Oc3cccc(C(=O)O)c3)cc2)cc1,-,-,-,-,.
COc1ccc(CNC(=O)/C=C/c2cc([N+](=O)[O-])ccc2OC(F)F)cc1OC,75,-,-,-,78
COC(=O)C1=C(C(=O)OC)[C@@H]2N(C)c3ccc(OC)cc3[C@@]23C[C@@H](C(=O)OC)N(S(=O)(=O)c2ccc([N+](=O)[O-])cc2)C3=N1,66,-,-,-,-
O=C(CCC(=O)Nc1cccc(Cl)c1)N/N=C/c1cc([N+](=O)[O-])ccc1O,65.2,-,-,-,82.8
C(/C=C\c1ccco1)=NN1CCN(Cc2cccc3ccccc23)CC1,.,.,-,.,.
O=C(COC(=O)c1cc([N+](=O)[O-])ccc1N1CCOCC1)Nc1c(Cl)cccc1C(F)(F)F,65,-,-,-,62
Cc1ccccc1-n1c(SCC(=O)c2c(N)n(C)c(=O)n(C)c2=O)nc2sc3c(c2c1=O)CCCC3,90,-,-,-,-
CC(=O)OCCNc1cc(SCc2ccco2)c2nonc2c1[N+](=O)[O-],-,-,.,-,.
C/C=C/C(=O)N1CCC(C(=O)NC2CCCc3ccccc32)CC1 (stereo unspecified),.,.,-,.,.
O=[N+]([O-])c1ccc(NC(=S)NCCc2ccc(Cl)cc2)cc1,51,-,-,31,-
COc1ccc2nc(NC(=O)c3ccc([N+](=O)[O-])o3)sc2c1,57.5,-,-,-,50.8
Cc1ccc(C)c(N2CCN(S(=O)(=O)c3ccc4c(c3)CC(C)N4C(=O)C3CC3)CC2)c1 (stereo unspecified),54,-,-,-,-
COC(=O)C1=C(C)N(Cc2ccccc2C(F)(F)F)C(=NCc2ccc(C(F)(F)F)cc2)NC1c1ccc(Cl)cc1 (stereo unspecified),.,.,-,.,.
O=C(N[C@@H](Cc1cccnc1)C(=O)N1CCC[C@H]1C(=O)NC1CCCC1)c1ccc(Cl)c(Cl)c1,.,.,-,.,.
Cc1ccc(S(=O)(=O)Cn2nnnc2C(c2ccccc2)N2CCN(c3ccccc3)CC2)cc1 (stereo unspecified),57,-,-,-,-
CC(C)(C)N(Cc1ccccc1)C(=O)COC(=O)c1cccc([N+](=O)[O-])c1,77,-,-,-,42
COc1cc2cc(CN(Cc3cccs3)C(=S)Nc3ccc(C)cc3)c(=O)[nH]c2cc1OC,76,-,-,12,-
NC(=O)c1ncc(C(F)(F)F)cc1Oc1cccc(F)c1,-,-,-,-,.
N#Cc1cc(-c2ccccc2)cn(Cc2c(Cl)cccc2Cl)c1=O,62,-,-,11,25
